The list is not random: actives were taken first. Their share in the collection is about 12%.
FMDV inh = blocks foot and mouth disease virus | FMDV antiviral cell-based qHTS | Potency, µM (doses to about 57.9 µM), inactives show top-dose activity change, negative = inhibition, usual class: inhibitors | 410,000 compounds, 1.2% hits | AID 1159524; calls by dose curve; tested in HEK293T cells; also: read-out not given here; potency is read from the fitted curve at half-maximal effect; % is scaled to controls: 0 for no effect and ±100 for the full control effect; nearly all actives have a fitted effect of over 45% in size
Shiga inhibitor = Shiga toxin inhibition; 290,000 compounds, 9.2% hits; Vero cells, Shiga toxin protein synthesis inhibition reporter; inhibition, % at 38.7 µM; AID 2315; in the data active = inhibition mostly above about 28%, no sharp cut-off; inactive = mostly below about 43%; also: 0% is about no effect
Sm TGR inh = blocks Schistosoma mansoni thioredoxin glutathione reductase | Q962Y6 | purified TGR, DTNB reduction, TNB absorbance 405 nm | Potency, µM (series often up to 114 µM), for the others: at the top dose activity change, negative = inhibition, usual class: inhibitors | 360,000 compounds, 3% hits | AID 485364; active = well fitted inhibition curve with a large enough effect; inconclusive = small, poorly fitted or top-dose-only effect; inactive = no such curve, though single readings can be large or run the other way; also: potency is read from the fitted curve at half-maximal effect; % is scaled to controls: 0 for no effect and ±100 for the full control effect; nearly all actives have a fitted effect of over 60% in size
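TGR 20 nM + NADPH 100 uM (dispensed conc.), cpd preinc 15 min RT; start with NADPH (500 uM addition) then DTNB (15 mM addition). Kinetic TNB absorbance, 405 nm filter. Four-parameter Hill fit across titration.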
CHX counter = counter-screen hit for Shiga toxin inhibitors, cycloheximide; cell reporter, cycloheximide protein synthesis inhibition counterscreen; AID 2314; max response, %; 300,000 compounds, 12% hits; in the data active = max response mostly above about 13%, no sharp cut-off; inactive = mostly below about 14%; also: read at 38.3 µM for the half of the compounds with a filed dose; 0% is about no effect
The depositor's hits bear a star; ? = inconclusive; nt = no result shown; + = active, no number; [ ] = remark or other dose.

SMILES	FMDV inh	Shiga inhibitor	Sm TGR inh	CHX counter
CCc1ccc(-n2c(N3CCN(c4ccc(F)cc4)CC3)nc3ccccc3c2=O)cc1	?	nt	5%	nt
COC(=O)C(C)n1nnc2sc(-c3ccccc3)cc2c1=O (centres undefined)	55%	113*	-8%	40*
O=C(N/C(=C/c1ccc2c(c1)OCO2)C(=O)N1CCOCC1)c1cccs1	44%	-11	-14%	-1
N#Cc1ccsc1NC(=O)c1cccc([N+](=O)[O-])c1	-21%	52*	-22%	23*
O=C(c1ccccc1)c1coc2ccc(O)c(Cl)c12	0%	118*	-27%	67*
Clc1ccc(-n2cccc2CN2CCOc3ccc(CN4CCOCC4)cc3C2)nc1	-6%	nt	nt	nt
CNC(=O)c1c(NC(=O)C(C)C)sc2c1CCC2	1%	-2	45µM*	-5
O=C(Nc1ccc2c(c1)oc1ccccc12)C1CC1	28%	95*	6%	46*
Cc1cc(NC(=O)CSc2nc3ccccc3s2)no1	-2%	7	-6%	1
CCCCn1cnc2c(sc3nc4c(cc32)CSC(C)(C)C4)c1=O	27%	55*	0%	78*
C/C(=N\NC(=O)C1CC1)c1ccc(C)c(C)c1	26%	1	-1%	28
O=C(OCc1ccccc1)/C(=C/c1cccc2ccccc12)NC(=O)c1ccccc1	22%	17	5%	0
COc1ccc(C(=O)CN2C(=O)c3ccccc3C2=O)c(OC)c1	46%	-15	-8%	15*
CC(=O)Oc1ccc(N2C(=O)CC(N3CCOCC3)C2=O)cc1 (centres undefined)	-4%	-6	22µM*	-5
Cc1ccc(-c2nc(=S)c3c(n2Cc2ccco2)CCCC3)cc1	-5%	8	8.9µM*	8
CCc1ccc2c(CN(C)Cc3ccccc3OC)cc(=O)oc2c1	10%	56	-8%	19*
CC1(C)CC(=NOC(=O)c2ccccc2)CC(C)(C)N1	-4%	-11	2%	-2
COc1ccc(-n2c(-c3ccc(C)cc3)cc3c2CC(C)(C)CC3=O)c(OC)c1	-11%	nt	9%	nt
COC(=O)c1ccccc1-c1cc(C)cc2c1OC(CNC(=O)c1cnc(C)cn1)C2 (centres undefined)	15%	nt	nt	nt
COC(=O)c1cnn(-c2ccc(C(=O)Nc3ccc(C(C)=O)cc3)cc2)c1N	2%	nt	-1%	nt
COc1cccc(NC(=O)CCC(=O)N2Cc3ccccc3Oc3ncccc32)c1	-16%	nt	1%	nt
CCOc1ccc(N2C(=O)CC(Sc3nnnn3-c3ccccc3)C2=O)cc1 (centres undefined)	?	21	10µM*	18*
COc1ccccc1CNC(=O)CCCc1ccccc1	-4%	65*	-6%	23*
O=C(NNC(=O)c1ccccc1-c1ccccc1C(=O)O)c1cccc([N+](=O)[O-])c1	10%	-3	2%	0
CC(=O)N1c2ccccc2CC1C(=O)N1CCN(c2cccc(Cl)c2)CC1 (centres undefined)	-21%	nt	6%	nt
SMILES	FMDV inh	Shiga inhibitor	Sm TGR inh	CHX counter
Cc1nc(Nc2ccccc2)sc1C(=O)Nc1ccccc1	24%	59*	-1%	39*
COc1ccc2occ(C(=O)c3coc4ccc(O)c(CN(C)C)c34)c2c1	-4%	31	2%	4
Cc1ccc2cc(C#N)c(N3CCCC3)nc2c1C	-8%	-5	20µM*	7
O=C(CC1(O)C(=O)Nc2ccccc21)c1ccc(-n2cnnn2)cc1 (centres undefined)	8%	28	17%	24*
CC(=O)N1CCc2cc(S(=O)(=O)C(C)CC(=O)Nc3ccc(Br)c(C)c3)ccc21 (centres undefined)	-20%	nt	0%	nt
CC(=O)c1ccc(Nc2nc(=O)c3cccnc3s2)cc1	47%	70*	4%	39*
CCC(NC(=O)c1cc(COc2cncc(Cl)c2)on1)c1ccncc1 (centres undefined)	-16%	1	-23%	-3
CCN(CC)c1ccc(/C=N/N2CCN(c3ccccn3)CC2)cc1	-20%	-8	6%	2
O=C(N/N=C/c1ccccc1)c1[nH]c2ccc(Br)cc2c1-c1ccccc1	10%	-10	1%	0
CCOC(=O)N1CCc2c(sc(NC(=O)C3COc4ccccc4O3)c2C(N)=O)C1 (centres undefined)	40µM*	-4	3%	10
CCn1nc(C)c(Br)c1C(=O)Sc1ccccc1Cl	22µM*	-3	8.9µM*	-3
O=C(CCl)Nc1nccs1	?	-2	3.2µM*	7
Cc1cc(C)c(NC(=O)c2ccc3nccnc3c2)c(C)c1	3%	nt	1%	nt
CCc1ccc(N(CC)C(=O)c2cc3c(=O)oc4ccc(C)cc4c3s2)cc1	-14%	nt	0%	nt
CCC1Oc2ccc(C)cc2N(CC(=O)NCc2ccc(OC)cc2)C1=O (centres undefined)	-6%	nt	-2%	nt
CCC(=O)c1ccc(OC(=O)N(C)c2ccccc2)cc1	29%	75	nt	26*
Cc1cccc(NC(=O)CCc2c(C)nn(-c3ccc(N4CCCCC4)nn3)c2C)c1	0%	72*	-24%	41*
COC(=O)c1sccc1NC(=O)Nc1ccc(Cl)c(Cl)c1	36%	23	5%	27*
O=C(NCCc1ccccc1)c1cc(-c2ccc(Br)cc2)on1	3%	nt	-6%	nt
COC(=O)CSc1nnc(-c2ccco2)o1	-1%	-4	0%	-1
N/C(=N\OC(=O)CC1CCCCC1)c1ccncc1	33%	58*	0%	17*
Cc1ccc(/C=N\NC(=O)C2CC(=O)N(c3ccccc3)C2)o1 (centres undefined)	37%	25	-35%	24*
COc1ccc(-c2cc3ccc(OCC(C)=O)cc3oc2=O)cc1	36%	127*	2%	57*
Cc1c(C(=O)N2CC3CCC2C3)sc2ncnc(NCCc3ccccn3)c12 (centres undefined)	-9%	nt	nt	nt
Cc1nnc(NC(=O)c2ccco2)s1	21%	-11	-4%	1
SMILES	FMDV inh	Shiga inhibitor	Sm TGR inh	CHX counter
COc1ccc(OCCNC(=O)c2ccccc2Cl)cc1	-21%	28	-3%	11
CCOC(=O)c1c(NC2OC(=O)c3c2ccc(OC)c3OC)sc(C(=O)OC(C)(C)C)c1C (centres undefined)	-38%	+	-5%	31*
O=C(Cc1ccc(Br)cc1)N1CCN(Cc2ccccc2)CC1	16%	21	-13%	18*
CCOc1ccc(S(=O)(=O)NCCC(=O)NCCc2ccc(C(C)C)cc2)cc1	?	nt	-1%	nt
CCOC(=O)c1cnc2c(C(=O)OCC)cnn2c1N	49%	22	12%	13
O=C(NN=C1CCCCCCCCCCC1)c1ccncc1	-8%	5	-4%	9
Cc1csc(NC(=O)CSc2nnnn2C)n1	18%	53*	-1%	25*
CCOc1ccc(N)cc1	-8%	nt	nt	nt
O=C(CSc1ccc(-c2ccc(F)cc2)nn1)N1CCN(c2ccccc2)CC1	-23%	-5	-1%	-4
CCOC(=O)C(=CNc1ccccc1C)C(=O)OCC	-27%	-2	-7%	17
Cc1cccc2c1=NC(=O)/C(=C/c1c(O)[nH]c(=O)[nH]c1=O)C=2	0%	-12	35µM*	-1
Cc1c(CCC(=O)NCCCCCC(=O)O)c(=O)oc2c(C)c3oc4c(c3cc12)CCCC4	-6%	19	24%	4
CN1CCN(C2(CNC(=O)c3ccc(C(C)(C)C)cc3)CCCCC2)CC1	-13%	nt	8%	nt

Assay outcomes from PubChem.
